# Records with an inconclusive call do not appear. The source made the active and inactive calls. Unless noted, calls follow the shape of the full dose curve.
# Target: Glutathione peroxidase 1 (Homo sapiens) (UniProt P07203)
# Assay: Primary qHTS Assay for Inhibitors of Recombinant Selenoprotein Glutathione Peroxidase 1 (GPX1) (AID 1845191; active = well fitted inhibition curve with a large enough effect; also: nearly all actives have a fitted effect of over 65% in size; as to activity, negative = inhibition: % is scaled to controls: 0 for no effect and ±100 for the full control effect)
# Settings: recombinant GPX1, GR-coupled NADPH fluorescence, 15 min; series mostly up to 48.8 µM; activity, negative = inhibition: at the top concentration
# Method in brief: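 NADPH consumption tracked by fluorescence at 340/450 nm between t=0 and t=15 min, room temperature. Final mix: 10 nM GPX1, 100 nM glutathione reductase, 1 mM GSH, 0.5 mM NADPH, 0.5 mM cumene hydroperoxide, 0.01% BSA; 30 min compound–enzyme preincubation.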
# Glutathione peroxidase 1 (Homo sapiens), sequence (P07203 whole entry, looked up): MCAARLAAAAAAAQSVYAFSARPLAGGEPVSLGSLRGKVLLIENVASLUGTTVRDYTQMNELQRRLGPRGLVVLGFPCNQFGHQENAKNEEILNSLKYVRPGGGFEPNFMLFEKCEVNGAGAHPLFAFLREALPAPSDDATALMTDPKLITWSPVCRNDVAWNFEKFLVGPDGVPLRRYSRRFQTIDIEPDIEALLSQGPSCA
Structure (SMILES),"activity, negative = inhibition",outcome
O=C(O)c1c[nH]c2c(ccc3ccccc32)c1=O,2.59% (inactive),
Cc1nc(CNc2ncnc3ccc(-c4ccc5c(c4)OCO5)cc23)cs1,,inactive
O=C(NOCCO)c1cc(CN2OCCCC2=O)c(F)c(F)c1Nc1ccc(I)cc1F,,inactive
Cc1c[nH]c(/C=C2\C(=O)Nc3ccccc32)c1CCC(=O)O,,inactive

# Target: Phospholipid hydroperoxide glutathione peroxidase GPX4 (Homo sapiens) (UniProt P36969)
# Assay: Primary qHTS Assay for Inhibitors of Recombinant Selenoprotein Glutathione Peroxidase 4 (GPX4) (AID 1845192; active = well fitted inhibition curve with a large enough effect; also: nearly all actives have a fitted effect of over 65% in size; also: potency is read from the fitted curve at half-maximal effect; as to activity change, negative = inhibition: % is scaled to controls: 0 for no effect and ±100 for the full control effect)
# Settings: recombinant GPX4, GR-coupled NADPH fluorescence, 15 min; series mostly up to 50 µM; activity change, negative = inhibition: at the top concentration
# Method in brief: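 NADPH consumption followed by fluorescence at 340/450 nm, t=0 and after 15 min at room temperature. Reaction started with cumene hydroperoxide (0.5 mM final) after 30 min compound–GPX4 preincubation; final 200 nM GPX4, 100 nM GR, 1 mM GSH, 0.5 mM NADPH.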
# Phospholipid hydroperoxide glutathione peroxidase GPX4 (Homo sapiens), sequence (P36969 whole entry, looked up): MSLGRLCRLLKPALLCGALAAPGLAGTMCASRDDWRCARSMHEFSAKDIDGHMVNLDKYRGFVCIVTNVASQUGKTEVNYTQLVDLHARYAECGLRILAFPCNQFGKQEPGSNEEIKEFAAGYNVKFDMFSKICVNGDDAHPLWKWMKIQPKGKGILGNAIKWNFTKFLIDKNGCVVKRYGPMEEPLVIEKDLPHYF
Structure (SMILES),"activity change, negative = inhibition",Potency,outcome
O=S(=O)(NCCNC/C=C/c1ccc(Br)cc1)c1cccc2cnccc12,-13.8% (inactive),,
CC(C)=CCC/C(C)=C/CC/C(C)=C/CSc1ccccc1C(=O)O,,16.1 µM (active),
CN(C)Cc1cccc(N=C(c2ccccc2)c2c(O)[nH]c3cc(C(N)=O)ccc23)c1,-2.42% (inactive),,
CCCCCCCCCCCCCCCCOCCCOP(=O)(O)COC(CO)Cn1ccc(N)nc1=O (stereo unspecified),,,inactive
COC1(c2sc3c(N4CCOCC4)nc(-c4cnc(N)nc4)nc3c2C)COC1,,,inactive
Cn1cc(-c2cc(Oc3cc(F)c(NC(=O)C4(C(=O)Nc5ccccc5)CC4)cc3F)ccn2)cn1,-14.3% (inactive),,
COc1cc(OC)cc(N(CCNC(C)C)c2ccc3ncc(-c4cnn(C)c4)nc3c2)c1,-11.2% (inactive),,
Cc1c[nH]c(/C=C2\C(=O)Nc3ccccc32)c1CCC(=O)O,-25.2% (inactive),,

# System: not listed separately
# Assay: qHTS drug screen for cell cycle checkpoint inhibitors in PARPi-resistant BRCA-mutant ovarian cancer cell lines. (AID 1963452)
# Settings: PEO1/OlaR viability, CellTiter-Glo luminescence, 96 h; stronger effect = lower value
# Method in brief: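 PEO1, PEO4 and PEO1/OlaR ovarian cancer cells, 600 per well, exposed 96 h at 37C to a dilution series. Viability read by CellTiter-Glo luminescence, normalized to DMSO and empty wells; activity summarized as Z-AUC.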
row,Structure (SMILES),Z-AUC
1,O=S(=O)(NCCNC/C=C/c1ccc(Br)cc1)c1cccc2cnccc12,0.684 (inactive)
2,CC(C)=CCC/C(C)=C/CC/C(C)=C/CSc1ccccc1C(=O)O,0.993 (inactive)
3,CN1CCN(c2nc(C3=C(c4c[nH]c5ccccc45)C(=O)NC3=O)c3ccccc3n2)CC1,1.37 (inactive)
4,CN(C)Cc1cccc(N=C(c2ccccc2)c2c(O)[nH]c3cc(C(N)=O)ccc23)c1,0.325 (inactive)
5,Cc1ccc(Nc2ncc3c(n2)N(C)C(=O)N(c2cc(NC(=O)c4cccc(C(F)(F)F)c4)ccc2C)C3)cn1,-1.89 (inactive)
6,CCCCCCCCCCCCCCCCOCCCOP(=O)(O)COC(CO)Cn1ccc(N)nc1=O (stereo unspecified),0.0641 (inactive)
7,COc1ccc(-c2oc3ncnc(N)c3c2-c2ccc(NC(=O)Nc3cc(C(F)(F)F)ccc3F)cc2)cc1,0.736 (inactive)
8,COC1(c2sc3c(N4CCOCC4)nc(-c4cnc(N)nc4)nc3c2C)COC1,-1.69 (inactive)
9,CNC(=O)c1c(C)oc2cc(Oc3ncnc4cc(OC)c(OC)cc34)ccc12,-0.474 (inactive)
10,NC1CCCN(c2c(/C=C3\SC(=O)NC3=O)cccc2-c2ccccc2)C1 (stereo unspecified),-0.874 (inactive)
11,Cn1cc(-c2cc(Oc3cc(F)c(NC(=O)C4(C(=O)Nc5ccccc5)CC4)cc3F)ccn2)cn1,0.797 (inactive)
12,COc1cc(OC)cc(N(CCNC(C)C)c2ccc3ncc(-c4cnn(C)c4)nc3c2)c1,-0.272 (inactive)
13,O=C(NOCCO)c1cc(CN2OCCCC2=O)c(F)c(F)c1Nc1ccc(I)cc1F,-1.18 (inactive)
14,Cc1c[nH]c(/C=C2\C(=O)Nc3ccccc32)c1CCC(=O)O,1.24 (inactive)
